# The panel holds about 83,000 compounds, 20% with a hit somewhere; the sample as a whole holds those more often.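 Treatment: one concentration, 48 hours, 96-well format. Scoring: percent growth, with anything below 10 considered active.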 Unmarked numbers belong to inactive results. Calls of active or inactive are those of the source.
# What was measured:
# Assay in all cases: NCI-60 one-dose screen, 48 h (100 = growth as untreated, 0 = no growth, -100 = all killed)
# Conditions in all cases: 10 µM unless noted
# NCI-H23 lung = test system: NCI-H23 lung
# NCI-H226 lung = test system: NCI-H226 lung
# NCI-H322M lung = test system: NCI-H322M lung
# HOP-62 NSCLC = test system: HOP-62 NSCLC
# NCI-H460 lung = test system: NCI-H460 lung
# HOP-92 NSCLC = test system: HOP-92 NSCLC
# NCI-H522 lung = test system: NCI-H522 lung
# A549/ATCC NSCLC = test system: A549/ATCC NSCLC
# 786-0 renal = test system: 786-0 renal
# COLO 205 colon = test system: COLO 205 colon
Compound,growth (NCI-H23 lung),growth (NCI-H226 lung),growth (NCI-H322M lung),growth (HOP-62 NSCLC),growth (NCI-H460 lung),growth (HOP-92 NSCLC),growth (NCI-H522 lung),growth (A549/ATCC NSCLC),growth (786-0 renal),growth (COLO 205 colon)
CCCCn1cnc(-c2cc(-c3ccccc3)cc(C(F)(F)F)c2)n1,98.1%,95.6%,99.8%,99.1%,99%,76%,93.8%,97.8%,103%,104%
Clc1ccc2c(c1)-c1ccccc1C1=NCCN12,33.4%,24.7%,25.3%,45.9%,8.92% (active),58.6%,23.2%,13%,44.8%,7.28% (active)
COc1ccc(/C=C(/C(=O)N2CCN(c3ccccc3)CC2)c2cc(OC)c(OC)c(OC)c2)cc1O,31.5%,28.9%,42%,20.6%,5.38% (active),94%,-9.76% (active),17.4%,25.5%,35.7%
COc1cccc(NC(=O)c2c(-c3ccccc3)c(-c3ccccc3)n[nH]c2=O)c1,101%,100%,111%,102%,98%,112%,89.2%,100%,97.6%,110%
C=C(CN1CC=CCC1)[C@@H]1CC[C@]2(C(=O)OC)CC[C@]3(C)[C@H](CC[C@@H]4[C@@]5(C)CC[C@H](OC(C)=O)C(C)(C)[C@@H]5CC[C@]43C)[C@@H]12,95.5%,95.1%,104%,106%,97.8%,71.2%,84%,100%,109%,77.6%
Cc1nn(-c2ccc(Cl)cc2)c(=O)n1CCN1CCOCC1,64.5%,79.4%,92.3%,33.8%,41.7%,30.1%,69%,56.4%,59.4%,107%
CN(C)CCOc1nc2c3ccncc3cc(-c3cccc(Cl)c3)c2c2cnccc12,29.7%,35%,44.1%,43.5%,10.5%,56.2%,31.9%,16.4%,33.4%,13.8%
CCc1ccc(-c2ccc(NC3CCCCCC3)nn2)cc1S(N)(=O)=O,106%,104%,110%,120%,104%,94.2%,87.7%,98.2%,103%,115%
COc1ccc2cc(-c3nc(C)c(C(C)=O)c(-c4ccc(C)cc4)n3)ccc2c1,89.2%,80.1%,87.5%,105%,92.6%,86.2%,81.3%,92.4%,87.9%,102%
COc1ccc(-c2n[nH]nc2-c2cc(OC)c3c(c2)OCO3)cc1,10.4%,69.1%,13.9%,18.5%,7.77% (active),29%,-51.6% (active),13.9%,20.5%,-93.1% (active)
CC1CN(CCCOC(=O)Nc2ccc(Cl)cc2)CCN1C(C)(C)C (stereo not given),101%,96.4%,96.5%,112%,106%,133%,97.5%,103%,99.3%,102%
CC1(C)C2CCC(O)(C(=O)O)C1C2 (stereo not given),113%,113%,95.9%,113%,116%,117%,117%,111%,107%,127%
CCCCCc1c(C)[nH]c(/C=C2\N=C(c3ccc[nH]3)C=C2CC)c1C,-81% (active),-92.3% (active),-90.2% (active),-72.2% (active),-73.3% (active),-91.8% (active),-88.8% (active),-86.4% (active),-93.6% (active),-87.7% (active)

# — PubChem BioAssay (NCI)
